Experimental data: the supplement of paper PMC11001985
Values without a mark were called inactive.

These targets were tested with C#CCNC(=O)CCSSCCC(=O)NCCc1ccc(C=O)c(C=O)c1 (assay: lysine labeling ratio R10:1 (500 µM / 50 µM probe), SILAC-ABPP in living cells; higher = lower intrinsic lysine reactivity toward the probe, active = 2 or less). Conditions: HeLa; probe concentrations 500 vs 50 µM.
Outline: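 For each lysine, R is the median over forward and reverse replicates of the filtered median MS1 peptide ratio of high probe to low probe. The probe, an alkyne-tagged, disulfide-linked lysine probe, was given at 500 µM or 50 µM to living SILAC light and heavy HeLa cells in PBS at room temperature, with label swaps. Values are capped at 20.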

UniProt P15144, sequence (P15144 whole entry): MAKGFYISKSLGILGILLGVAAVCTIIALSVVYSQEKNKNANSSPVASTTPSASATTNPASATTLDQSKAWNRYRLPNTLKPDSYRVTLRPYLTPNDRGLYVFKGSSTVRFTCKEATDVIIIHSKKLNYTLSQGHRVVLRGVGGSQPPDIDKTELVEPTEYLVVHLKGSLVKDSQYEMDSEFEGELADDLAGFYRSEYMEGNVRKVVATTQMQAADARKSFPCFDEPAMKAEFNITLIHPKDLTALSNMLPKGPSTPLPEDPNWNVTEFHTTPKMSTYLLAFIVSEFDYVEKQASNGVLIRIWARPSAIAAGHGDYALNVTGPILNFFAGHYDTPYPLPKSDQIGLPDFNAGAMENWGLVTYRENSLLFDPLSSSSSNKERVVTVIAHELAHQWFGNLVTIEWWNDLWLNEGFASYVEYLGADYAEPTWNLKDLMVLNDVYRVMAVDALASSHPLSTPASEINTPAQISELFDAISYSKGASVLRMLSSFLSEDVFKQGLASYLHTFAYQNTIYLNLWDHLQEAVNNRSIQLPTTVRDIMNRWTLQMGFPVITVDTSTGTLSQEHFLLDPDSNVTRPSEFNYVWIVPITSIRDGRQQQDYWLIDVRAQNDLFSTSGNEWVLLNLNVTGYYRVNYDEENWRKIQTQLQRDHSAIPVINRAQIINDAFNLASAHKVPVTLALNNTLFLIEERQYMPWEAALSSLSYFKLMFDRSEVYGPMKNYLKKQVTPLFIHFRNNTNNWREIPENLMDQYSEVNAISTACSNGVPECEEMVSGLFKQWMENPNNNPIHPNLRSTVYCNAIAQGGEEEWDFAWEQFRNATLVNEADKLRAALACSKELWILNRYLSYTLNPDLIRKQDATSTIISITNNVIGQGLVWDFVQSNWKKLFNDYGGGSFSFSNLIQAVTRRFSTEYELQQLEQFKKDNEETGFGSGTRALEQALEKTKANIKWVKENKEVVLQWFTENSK
UniProt Q8NC51, sequence (Q8NC51 whole entry): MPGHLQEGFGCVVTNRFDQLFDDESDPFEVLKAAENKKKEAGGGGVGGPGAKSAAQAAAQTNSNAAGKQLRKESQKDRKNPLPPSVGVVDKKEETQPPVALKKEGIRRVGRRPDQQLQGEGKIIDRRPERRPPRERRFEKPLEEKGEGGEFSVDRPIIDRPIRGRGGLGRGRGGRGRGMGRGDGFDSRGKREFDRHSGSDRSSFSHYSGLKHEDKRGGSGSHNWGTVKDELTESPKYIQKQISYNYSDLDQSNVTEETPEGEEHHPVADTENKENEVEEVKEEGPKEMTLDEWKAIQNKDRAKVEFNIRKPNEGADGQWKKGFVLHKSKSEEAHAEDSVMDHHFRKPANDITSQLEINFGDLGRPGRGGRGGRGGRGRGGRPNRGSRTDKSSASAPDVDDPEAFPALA
UniProt P56199, sequence (P56199 whole entry): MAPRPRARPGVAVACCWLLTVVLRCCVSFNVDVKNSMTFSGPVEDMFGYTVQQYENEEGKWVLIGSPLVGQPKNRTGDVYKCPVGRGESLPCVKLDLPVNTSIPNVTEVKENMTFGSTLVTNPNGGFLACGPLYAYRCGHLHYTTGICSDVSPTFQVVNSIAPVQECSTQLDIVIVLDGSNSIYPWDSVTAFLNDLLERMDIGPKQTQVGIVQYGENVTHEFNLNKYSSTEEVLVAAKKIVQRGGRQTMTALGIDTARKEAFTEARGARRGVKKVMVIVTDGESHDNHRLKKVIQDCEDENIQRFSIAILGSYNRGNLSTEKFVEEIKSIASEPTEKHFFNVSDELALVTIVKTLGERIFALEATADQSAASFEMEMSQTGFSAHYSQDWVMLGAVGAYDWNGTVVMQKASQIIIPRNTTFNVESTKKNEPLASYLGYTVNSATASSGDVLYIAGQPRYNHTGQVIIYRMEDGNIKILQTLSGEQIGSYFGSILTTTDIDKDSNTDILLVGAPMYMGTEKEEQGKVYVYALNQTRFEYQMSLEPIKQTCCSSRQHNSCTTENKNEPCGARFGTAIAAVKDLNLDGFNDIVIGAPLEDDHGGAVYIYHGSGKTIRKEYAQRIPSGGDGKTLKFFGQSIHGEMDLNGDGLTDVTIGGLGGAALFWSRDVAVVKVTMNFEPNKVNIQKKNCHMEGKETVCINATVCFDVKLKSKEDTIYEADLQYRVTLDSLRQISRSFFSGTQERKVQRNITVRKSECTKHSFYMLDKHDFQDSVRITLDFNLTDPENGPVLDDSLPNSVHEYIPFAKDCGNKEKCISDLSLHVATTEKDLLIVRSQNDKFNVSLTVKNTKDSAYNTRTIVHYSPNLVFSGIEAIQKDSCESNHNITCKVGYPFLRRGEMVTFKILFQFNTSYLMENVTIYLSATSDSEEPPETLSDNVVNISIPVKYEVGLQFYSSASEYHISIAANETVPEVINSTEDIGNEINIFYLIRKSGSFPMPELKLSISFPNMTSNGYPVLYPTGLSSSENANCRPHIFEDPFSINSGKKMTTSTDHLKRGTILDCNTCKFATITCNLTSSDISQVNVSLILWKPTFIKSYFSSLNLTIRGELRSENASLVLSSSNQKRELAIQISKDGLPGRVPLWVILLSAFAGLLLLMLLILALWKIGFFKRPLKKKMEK
UniProt P11021, sequence (P11021 whole entry): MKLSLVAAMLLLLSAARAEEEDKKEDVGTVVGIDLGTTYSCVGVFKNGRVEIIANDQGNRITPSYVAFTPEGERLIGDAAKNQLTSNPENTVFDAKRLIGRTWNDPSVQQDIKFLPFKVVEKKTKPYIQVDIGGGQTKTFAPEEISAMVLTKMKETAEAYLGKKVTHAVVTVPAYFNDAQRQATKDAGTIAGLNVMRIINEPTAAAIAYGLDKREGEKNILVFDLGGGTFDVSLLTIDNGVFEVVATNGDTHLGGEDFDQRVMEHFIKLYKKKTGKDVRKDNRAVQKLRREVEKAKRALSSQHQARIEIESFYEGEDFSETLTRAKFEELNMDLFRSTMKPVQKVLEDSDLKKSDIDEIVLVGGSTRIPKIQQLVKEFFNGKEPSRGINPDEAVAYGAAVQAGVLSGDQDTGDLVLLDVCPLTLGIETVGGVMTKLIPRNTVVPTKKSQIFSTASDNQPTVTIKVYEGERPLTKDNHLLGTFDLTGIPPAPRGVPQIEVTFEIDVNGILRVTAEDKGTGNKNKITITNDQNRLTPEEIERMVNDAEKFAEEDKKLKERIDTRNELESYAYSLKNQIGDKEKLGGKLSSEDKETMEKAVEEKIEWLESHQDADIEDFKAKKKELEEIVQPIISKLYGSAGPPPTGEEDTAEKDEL
UniProt Q8WWI1, sequence (Q8WWI1 whole entry): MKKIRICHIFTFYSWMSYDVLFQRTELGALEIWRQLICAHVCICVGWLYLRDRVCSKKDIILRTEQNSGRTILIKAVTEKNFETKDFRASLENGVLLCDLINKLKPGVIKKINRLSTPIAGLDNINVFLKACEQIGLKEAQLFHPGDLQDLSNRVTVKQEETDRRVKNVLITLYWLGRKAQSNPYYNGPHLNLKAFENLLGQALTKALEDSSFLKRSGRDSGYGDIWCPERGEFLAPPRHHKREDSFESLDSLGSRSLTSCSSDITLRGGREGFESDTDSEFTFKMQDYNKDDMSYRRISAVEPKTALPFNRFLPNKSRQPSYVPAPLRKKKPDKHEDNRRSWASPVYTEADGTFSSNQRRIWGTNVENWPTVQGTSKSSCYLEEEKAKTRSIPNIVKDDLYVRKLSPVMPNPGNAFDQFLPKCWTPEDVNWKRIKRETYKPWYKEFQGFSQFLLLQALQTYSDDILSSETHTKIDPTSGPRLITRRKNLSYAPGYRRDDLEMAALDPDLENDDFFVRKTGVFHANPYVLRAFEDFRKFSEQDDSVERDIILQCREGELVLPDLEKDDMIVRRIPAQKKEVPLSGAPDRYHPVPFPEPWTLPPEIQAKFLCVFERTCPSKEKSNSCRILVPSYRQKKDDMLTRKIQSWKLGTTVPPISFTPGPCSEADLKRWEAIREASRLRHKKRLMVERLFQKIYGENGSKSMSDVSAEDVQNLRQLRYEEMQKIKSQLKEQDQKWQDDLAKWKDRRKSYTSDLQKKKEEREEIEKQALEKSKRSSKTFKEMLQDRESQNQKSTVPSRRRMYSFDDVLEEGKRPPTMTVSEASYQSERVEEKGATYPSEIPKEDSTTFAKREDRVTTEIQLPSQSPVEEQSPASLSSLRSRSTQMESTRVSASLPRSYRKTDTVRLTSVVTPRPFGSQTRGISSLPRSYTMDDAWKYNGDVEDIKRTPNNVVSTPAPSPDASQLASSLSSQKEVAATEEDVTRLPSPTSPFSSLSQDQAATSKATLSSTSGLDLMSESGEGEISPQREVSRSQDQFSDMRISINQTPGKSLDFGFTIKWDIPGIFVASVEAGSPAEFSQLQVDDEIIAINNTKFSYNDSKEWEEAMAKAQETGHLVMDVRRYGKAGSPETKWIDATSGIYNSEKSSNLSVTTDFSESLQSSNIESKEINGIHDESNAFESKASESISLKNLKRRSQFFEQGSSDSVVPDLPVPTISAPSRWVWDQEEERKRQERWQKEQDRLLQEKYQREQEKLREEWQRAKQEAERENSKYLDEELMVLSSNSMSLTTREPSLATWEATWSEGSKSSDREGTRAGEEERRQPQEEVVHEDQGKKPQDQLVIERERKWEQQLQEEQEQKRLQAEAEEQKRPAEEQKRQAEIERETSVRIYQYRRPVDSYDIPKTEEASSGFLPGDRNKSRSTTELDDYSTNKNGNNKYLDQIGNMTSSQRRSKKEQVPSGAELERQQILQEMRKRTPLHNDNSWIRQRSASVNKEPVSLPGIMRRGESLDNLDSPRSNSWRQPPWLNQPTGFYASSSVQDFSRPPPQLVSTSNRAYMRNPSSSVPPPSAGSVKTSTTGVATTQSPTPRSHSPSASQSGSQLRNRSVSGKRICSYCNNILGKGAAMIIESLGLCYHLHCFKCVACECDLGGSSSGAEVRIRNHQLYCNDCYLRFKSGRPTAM

Row | Target | lysine labeling ratio R10:1
1 | UniProt P25705 (lysine site: K175) | 2.16
2 | MET (lysine site: K600) (UniProt P08581) | 1.67 (active)
3 | ANPEP (lysine site: K836) (UniProt P15144) | 0.79 (active)
4 | ANPEP (lysine site: K379) (UniProt P15144) | 0.5 (active)
5 | UniProt O43865 (lysine site: K302) | 1.25 (active)
6 | UniProt Q9NYQ6 (lysine site: K1830) | 0.925 (active)
7 | ITGA1 (lysine site: K259) (UniProt P56199) | 4.65
8 | ITGA2 (lysine site: K718) (UniProt P17301) | 2.51
9 | SERBP1 (lysine site: K303) (UniProt Q8NC51) | 2.74
10 | RPSA (lysine site: K89) (UniProt P08865) | 4.12
11 | AHCY (lysine site: K20) (UniProt P23526) | 1.54 (active)
12 | MLEC (lysine site: K69) (UniProt Q14165) | 1.64 (active)
13 | LDHA (lysine site: K155) (UniProt P00338) | 2.54
14 | RPS19 (lysine site: K122) (UniProt P39019) | 4.72
15 | RPL3 (lysine site: K155) (UniProt P39023) | 0.69 (active)
16 | LMO7 (lysine site: K1456) (UniProt Q8WWI1) | 1.37 (active)
17 | HSPA5 (lysine site: K164) (UniProt P11021) | 0.987 (active)
